Source: PubChem
MazF activator – activators of E. coli MazEF toxin-antitoxin RNase. FAM/BHQ RNA-DNA oligo cleavage fluorescence, 5 h. 350,000 tested, 0.32% active. P0AE70. activation, % at 20 µM; in the data active means activation above about 50%
Anthrax LF prot – blocks Bacillus anthracis lethal factor protease; P15917; multiplex microsphere protease cleavage assay, LF; inhibition, % at 10 µM; 360,000 tested, 0.12% active; AID 588501; further: plate controls were buffer without enzyme for full effect and enzyme alone for no effect
Target sequence (P15917 whole entry, looked up): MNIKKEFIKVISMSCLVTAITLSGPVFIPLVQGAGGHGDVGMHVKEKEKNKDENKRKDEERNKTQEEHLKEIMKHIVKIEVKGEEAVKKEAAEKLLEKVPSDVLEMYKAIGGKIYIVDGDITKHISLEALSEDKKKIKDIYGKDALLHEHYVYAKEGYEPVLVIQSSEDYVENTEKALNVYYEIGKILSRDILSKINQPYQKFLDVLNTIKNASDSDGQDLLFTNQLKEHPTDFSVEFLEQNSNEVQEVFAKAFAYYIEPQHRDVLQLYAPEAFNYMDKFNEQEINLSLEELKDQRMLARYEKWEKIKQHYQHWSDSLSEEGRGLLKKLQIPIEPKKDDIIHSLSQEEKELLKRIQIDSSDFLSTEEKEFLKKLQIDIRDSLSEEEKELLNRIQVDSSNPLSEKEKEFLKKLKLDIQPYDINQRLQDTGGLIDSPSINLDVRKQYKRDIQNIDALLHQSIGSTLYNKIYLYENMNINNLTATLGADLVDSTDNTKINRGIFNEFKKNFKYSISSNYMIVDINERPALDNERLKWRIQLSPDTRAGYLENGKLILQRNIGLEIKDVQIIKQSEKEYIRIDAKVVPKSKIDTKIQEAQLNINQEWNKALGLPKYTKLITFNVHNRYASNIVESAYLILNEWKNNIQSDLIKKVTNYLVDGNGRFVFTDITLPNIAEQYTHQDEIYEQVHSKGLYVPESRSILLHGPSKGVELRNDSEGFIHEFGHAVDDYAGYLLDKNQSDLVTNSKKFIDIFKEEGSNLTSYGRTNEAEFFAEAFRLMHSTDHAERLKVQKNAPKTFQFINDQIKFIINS
BoNT-A LC inh2 – inhibitors of Botulinum neurotoxin A light chain protease. 360,000 tested, 0.17% active. inhibition, % at 10 µM. multiplex microsphere protease substrate cleavage, flow cytometry. AID 588499; further: plate controls were buffer without enzyme for full effect and enzyme alone for no effect
BoNT-F LC inh – inhibitors of Botulinum neurotoxin F light chain protease | Multiplex microsphere protease cleavage assay, flow cytometry | inhibition, % at 10 µM | 360,000 tested, 0.22% active; in the data active means inhibition above about 35%, passing the limit was not always enough; inconclusive means no clear call, values can overlap the other calls; further: plate controls were buffer without enzyme for full effect and enzyme alone for no effect
Autofluor counter – compound fluorescence in toxin protease inhibitor counterscreen; fluorescence intensity (concentration not given with the values); compound autofluorescence counterscreen, microsphere flow cytometry; hits give high values; 360,000 tested, 3.1% active; in the data active means fluorescence intensity above about 16000; inconclusive means no clear call, values can overlap the other calls
Numbers without * were called inactive; u = inconclusive; x = not tested or not shown; + = active, no number. Only some compounds are listed: those with a hit (about 3.6% of all), similar ones and a draw of the others. Unless noted, no stated cut-off is given here; in the data, active means inhibition above about 30%; inconclusive means no clear call, values can overlap the other calls; inactive means below that.

SMILES	MazF activator	Anthrax LF prot	BoNT-A LC inh2	BoNT-F LC inh	Autofluor counter
Cc1nnc(N2C(=O)C(O)=C(C(=O)c3ccco3)C2c2ccc(C(C)C)cc2)s1 (centres undefined)	62.3*	3.0	0.4	3.1	2618
Cc1ccccc1C(=O)NCC(=O)OC(C)C(=O)NCc1ccco1 (centres undefined)	0.1	-3.8	1.8	2.6	u
C[C@H](CO)N1C[C@H](C)[C@@H](CN(C)C(=O)Nc2ccc(C(F)(F)F)cc2)Oc2c(NS(=O)(=O)c3ccccc3)cccc2C1=O	7.1	0.7	-0.2	1.7	4242
COC(=O)c1nc(NC(=O)c2cc(OC)c(OC)c(OC)c2)n[nH]1	4.0	1.3	0.6	5.7	5053
COc1ccc(/C=C/C(=O)NCc2cnn(C)c2C)cc1COc1ccc(Br)cc1	-13.0	-2.1	-2.4	-4.3	23817*
Cc1cc2ncn(-c3ncnc4sc(C)c(C)c34)c2cc1C	2.6	-2.8	-0.2	4.1	2856
O=C(CN1CCCc2ccccc21)NC(=O)NCc1ccccc1	-6.9	-0.1	-0.3	-5.7	4999
CCc1c(C)sc(NC(=O)Cn2nc(C(F)(F)F)c3c2CCCC3)c1C#N	2.8	0.8	1.9	3.0	22610*
CC(C(=O)Nc1ncc([N+](=O)[O-])s1)N1C(=O)c2ccccc2S1(=O)=O (centres undefined)	9.5	-1.7	-1.1	3.5	5950
CCOC(=O)C1CCN(C(=O)CCC2CCCC2)CC1	10.6	-7.3	0.7	u	3236
COc1cc(C2C(C#N)=C(N)N(c3ccc(F)cc3)C3=C2S(=O)(=O)CC3)ccc1O (centres undefined)	18.9	-1.1	-0.5	1.7	5183
CC(C(=O)NC1CCCC1)N(C(=O)c1ccc(-c2ccccc2)[nH]1)c1ccccc1F (centres undefined)	-2.7	1.8	-0.5	-6.4	11170
CCCCOC(=O)CCc1nc2ccccc2[nH]c1=O	5.4	2.6	9.0	12.3	18710*
CCOc1ccc(C(=O)NC(=S)Nc2ccccc2N2CCC(C)CC2)cc1[N+](=O)[O-]	9.6	-0.3	0.0	-2.2	u
CCCN(CCC)C(=O)CC(c1ccc(F)cc1)c1ccco1 (centres undefined)	5.3	-4.2	0.8	2.7	3271
COCC1CCCN(C(=O)c2cc(COc3ccc4ncccc4c3)on2)C1 (centres undefined)	4.3	-3.5	-0.1	-2.6	5981
Cn1c(=O)c(=O)n(C)c2cc(S(=O)(=O)N3CCN(c4cccc(C(F)(F)F)c4)CC3)ccc21	-34.7	-0.2	-0.8	0.2	21964*
O=C(Cn1nc(C(F)(F)F)c2c1CCC2)N1CCN(c2ccccc2)CC1	1.1	-1.6	-2.1	-1.3	23434*
CCSc1nnc([C@@H](N)Cc2ccccc2)o1	-6.0	-1.0	-3.6	-5.1	21095*
COC(=O)c1c(C)n(Cc2ccco2)c2ccc(O)cc12	1.1	-1.9	-7.6	-9.1	24915*
O=C1NC(=O)C(c2ccccc2)N1 (centres undefined)	1.1	-9.3	0.2	4.4	3501
NC(=O)COC(=O)CC1CC2CCC1C2 (centres undefined)	2.5	-2.4	0.4	0.9	2644
CCc1ccc(NC(=O)c2ccnc(C(C)(C)C)c2)cc1	2.4	-1.5	-1.1	-2.4	24202*
N#Cc1c(SCC(N)=O)nsc1SCc1ccc(Cl)cc1	30.7	-2.6	u	-0.8	22700*
COc1ccccc1OCC(=O)Nc1ccc(-c2nnc(-c3ccco3)o2)cc1	3.8	-1.4	-2.2	1.7	4806
SMILES	MazF activator	Anthrax LF prot	BoNT-A LC inh2	BoNT-F LC inh	Autofluor counter
CC1(C)CC(=O)C(c2c[nH]c3ccccc23)C(=O)C1	5.1	3.5	-0.1	-0.9	4444
CNC(=O)CCCc1nc(-c2ccccc2Cl)no1	-4.8	-4.8	-5.5	-10.4	17469*
CC1(C(=O)O)CCC(C(=O)NC2CCCCCC2)C1(C)C (centres undefined)	13.0	0.7	4.6	3.2	21823*
CCc1cccc(NC(=O)CCc2c(C)nn(-c3ccc(N4CCCCC4)nn3)c2C)c1	0.2	-0.5	0.9	-4.3	5146
CCCCNC(=S)N/N=C1\C(=O)c2cccc3cccc1c23	13.1	7.4	6.8	8.3	20454*
COc1ccc(OC)c(CC(=O)O)c1	4.7	-1.1	u	-4.1	23906*
CCCc1c(O)nc(SCCN(CC)CC)[nH]c1=O	8.9	5.0	-1.4	-4.6	4692
CCOc1ccc(S(=O)(=O)NCc2cccs2)cc1	1.4	-3.1	0.4	-3.3	11352
CS(=O)(=O)N(CCC#N)Cc1ccc(/C=C2\C(=O)Nc3ccccc32)o1	-0.9	-2.8	-0.8	-6.3	4259
COc1ccc(NS(=O)(=O)c2cc(-c3nnnn3C)ccc2OC)cc1	3.2	-14.5	6.5	9.6	18825*
CC(C)(O)C#Cc1ccc(C(=O)NCCC(=O)O)s1	-13.5	-11.4	-0.7	-1.3	4626
CCOc1cc(C2C(C(=O)N3CCCCC3)=C(C)NC3=C2C(=O)CC(C)(C)C3)ccc1O (centres undefined)	13.3	-2.7	-0.9	-3.9	23188*
Cc1ccc(N2C(=O)CSC2c2c(F)cccc2Cl)cc1 (centres undefined)	-8.7	-10.8	u	13.1	17035*
CS(=O)(=O)c1sc(C#N)c2c1C(=O)CC(c1ccccc1)C2 (centres undefined)	6.0	2.3	-0.9	22.7	2860
Cc1nc(C(=O)N2CCC(n3nccc3NC(=O)Nc3ccccc3Cl)CC2)cs1	1.4	-0.9	1.1	-5.3	5580
O=C1C(=Cc2cccn2-c2ccc(O)cc2)C(=O)c2ccccc21	262.8*	-0.9	0.8	-3.6	3207
CN(C(=O)COC(=O)CNC(=O)c1ccc(C(C)(C)C)cc1)c1c(N)n(Cc2ccccc2)c(=O)[nH]c1=O	4.9	x	x	x	x
C=C(C)Cn1c2ccc(NC(=O)CCc3cccc(Cl)c3)cc2c(=O)n1C	x	-4.2	0.0	0.3	3814
Nc1nonc1-n1nnc(C(=O)N/N=C/c2ccc3c(c2)OCO3)c1CSc1ccccc1	72.1*	-0.1	-2.0	-2.3	4245
COc1ccc(N2C(=O)C3C4C=CC(C4)C3C2=O)c(OC)c1 (centres undefined)	2.9	1.1	0.3	1.4	22210*
O=C(NC1(C(F)(F)F)C(=O)Nc2c1c(=O)[nH]c(=O)n2Cc1ccccc1)c1ccc(Cl)cc1Cl (centres undefined)	3.9	-5.6	-2.2	-2.8	16727*
CC1Cc2ccccc2N1CC(=O)NC(=O)NCc1ccco1 (centres undefined)	1.4	11.1	15.5	-9.8	17928*
N=c1oc2ccccc2cc1-c1nc(-c2ccccc2)cs1	-28.5	0.9	2.9	-0.1	8972
CCCCOC(=O)CNc1n[nH]c(=S)[nH]c1=O	-0.6	0.0	u	6.2	21415*
O=C(NCCc1ccccc1)C1CCCN(C(=O)NC2CCCCC2)C1 (centres undefined)	2.2	-4.3	u	0.8	22227*
COc1ccc(S(=O)(=O)Nc2ccc(Cc3ccncc3)cc2)cc1OC	-28.2	3.6	2.2	5.6	4317
COc1ccc(CCN2CC(O)=C(c3nc(C)cs3)C2=N)cc1OC	-13.8	3.2	0.2	0.3	23439*
